High-throughput results as filed in PubChem BioAssay.
HBB splicing – qHTS Assay for Modulators of Hemoglobin Beta Chain Splicing; HBB splicing reporter cell assay, activation; EGFP reporter with mutant IVS2-654 intron; response scale: normalised to 500 nM splice-correcting PNA; Potency, µM (doses to about 46.1 µM), most hits filed as activators; AID 925, 2007; actives 0.06% (n = 65,000)
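Compounds were applied for 2 days to HeLa EGFP-654 cells, 500/well in Optimem with 2% FCS. The reporter's EGFP is disrupted by mis-splicing of beta-globin intron IVS2-654. Readout: summed well GFP fluorescence from 488 nm laser scanning; reference was 500 nM antisense […] 654 PNA.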
Hsp90 Hop PPI – qHTS Assay for Disrupters of an Hsp90 Co-Chaperone Interaction; Potency, µM (highest dose often 57 µM); AlphaScreen TPR2A-His6 binding biotin-Hsp90 C-terminal peptide; Hsp90 C-terminal peptide / TPR2A (Hop) interaction, human; actives 0.44% (n = 71,000); AID 595, 2007; active = well fitted curve in either direction with a large enough effect; inconclusive = small, poorly fitted or top-dose-only effect, or another doubt
Ub-GFP proteasome – Ubiquitin-GFP Assay. Ubiquitin-GFP reporter cells, proteasome inhibition, GFP fluorescence; response scale: untreated = 0%, 10 µM MG-132 = 100%. Potency, µM (series often up to 45.9 µM), hits mostly activators. 67,000 tested, under 10 active. AID 526, 2006; active = well fitted activation curve with a large enough effect, not every such curve was filed as active; inconclusive = small, poorly fitted or top-dose-only effect, or another doubt; inactive = no such curve, though single readings can be large or run the other way
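Reporter cells (U2OS, ubiquitin-G76V-GFP fusion) are plated overnight, then treated 4 hr at 37 °C with compound titrations from 46 uM down to 2.9 nM. Activity is scaled against untreated cells and 10 uM MG-132.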
Epigenetic mod – qHTS Assay for Epigenetic Modulators; mouse C127i GFP locus derepression, cytometry, 30 h; Potency, µM (series often up to 46.1 µM); actives 0.09% (n = 68,000); AID 597, 2007
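Read-out is the number of GFP-positive cells, scored as fluorescent objects 20 to 120 um wide, reflecting derepression of a silenced CMV-GFP reporter in murine C127i cells after 30 h compound exposure at 37 C.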
IkB signaling – IkB Signaling. ABC-DLBCL IkBa-CBG/CBR dual luciferase ratio, 4 h; response scale: scaled: untreated 0%, proteasome inhibitor 100%. Potency, µM (series often up to 57.1 µM). actives 0.04% (n = 110,000). AID 445, 2006; active = well fitted curve in the direction sought with a large enough effect in the signal ratio, not every such curve was filed as active; inconclusive = small, poorly fitted or top-dose-only effect, or a change in a side signal; the % refers to the signal ratio;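 note: the direction sought is a rising ratio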
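Curves were fitted separately to fusion (green), unfused (red) and ratio luminescence, then classed by r2, magnitude and activity. Cells: OCI-Ly3, 4 h compound plus doxycycline at 37C; 10 uM MG-132 defined full response.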
Hits are given with their value; 0 = inactive; ? = inconclusive; - = no result given; ! = not active in a repeat; [ ] = remark or other dose. The entries come from a sample that favours hits as a whole. Unless noted, calls come from the whole dose curve; as a rule, active = well fitted curve in the direction sought with a large enough effect; inconclusive = small, poorly fitted or top-dose-only effect, or another doubt; inactive = no such curve, though single readings can be large; an effect the other way counts as inactive or inconclusive.

SMILES	HBB splicing	Hsp90 Hop PPI	Ub-GFP proteasome	Epigenetic mod	IkB signaling
COc1cccc(Nc2ncc3nc(-c4ccc(Cl)cc4)c(=O)n(CCC#N)c3n2)c1	10µM	0	?	0[9.22 µM]	0[11.4 µM]
CCNc1ncc2nc(-c3ccccc3)c(=O)n(-c3ccc(OC)cc3)c2n1	0	4µM	0	0[9.22 µM]	0[11.4 µM]
Cc1ccc(NC(=O)Cn2cccc2)cc1C	0	0	0	0	0
CC1=C(/C=C/C(C)=C/C=C/C(C)=C/C(=O)O)C(C)(C)CCC1	-	-	-	10µM	-
Cc1cc(C)c2ccc(N)nc2c1O	0	0	0	0	5µM
CN(C)c1ccc(C2(c3ccc(N(C)C)cc3)OC(=O)c3cc(N(C)C)ccc32)cc1	0	2.5µM	-	-	0
Cc1cccc(-c2noc(CCc3ccccc3)n2)c1	0	32µM	0	0	0
C[C@H](N)C1CCC(C(=O)Nc2ccncc2)CC1 (some centres not stated)	0	0	0	0	0
Cc1cccc(-c2noc(CCC(=O)NCc3ccccc3)n2)c1	0[1.84 µM]	0	0	0	0
CC1(C)Cc2c(C#N)c(N3CCOCC3)nc(-c3ccccc3)c2CO1	-	-	-	0	-
COc1cccc(Nc2ncc3nc(-c4cccs4)c(=O)n(-c4ccccc4)c3n2)c1	10µM	0	?	4µM	0[11.4 µM]
COc1ccc(CC[N@+]2(C)COc3cc4oc(=O)cc(C)c4cc3C2)cc1OC	0[9.22 µM]	0[11 µM]	0[9.17 µM]	0[9.22 µM]	0[11.4 µM]
O[C@@H](c1cc(-c2ccccc2)nc2c1ccc1ccccc12)[C@@H]1CCCCN1	0[9.22 µM]	?	0[9.17 µM]	0[9.22 µM]	0[11.4 µM]
O=C(CSc1nnc(C2COc3ccccc3O2)o1)Nc1nccs1 (configuration not stated)	0	13µM	0	0	0
CC1CCN(c2nc(-c3ccco3)c3c(c2C#N)CC(C)(C)OC3)CC1	0	25µM	0	-	?
Nc1ccc(N(S(=O)(=O)c2ccccc2)S(=O)(=O)c2ccccc2)c(Cl)c1	0[9.22 µM]	0[11 µM]	0[9.17 µM]	0[9.22 µM]	0[11.4 µM]
CCNc1ncc2nc(-c3cccs3)c(=O)n(-c3ccc(OC)cc3)c2n1	?	0	?	?	0[11.4 µM]
C[C@@H]1C(=O)N(C)C(=O)c2nc[nH]c21	0	0	0	0	0
COc1cccc(Nc2ncc3nc(-c4ccc(Cl)cc4)c(=O)n(C[C@H]4CCCO4)c3n2)c1	?	0	0	0[9.22 µM]	0[11.4 µM]
O=C(CSc1nnc(C2COc3ccccc3O2)o1)NC1CCCCC1 (configuration not stated)	0	0	0	0	0
O=C(O)[C@@H]1CS[C@@]2(CCCN(Cc3ccccc3)C2)N1	0[9.22 µM]	0[11 µM]	0[9.17 µM]	0[9.22 µM]	0[11.4 µM]
N#C/C(=C/c1ccc(N2CCCCCC2)o1)c1ccc(F)cc1	?	0	0	3.2µM	?
Cc1ccc2c(c1)-c1cc(C)nn1C(c1sccc1C)N2 (configuration not stated)	0	25µM	0	0	?
COc1ccc(-n2c(=O)c(-c3cccs3)nc3cnc(Nc4ccccc4)nc32)cc1	0	0	0	0[9.22 µM]	0[11.4 µM]
O=C(O)/C=C/c1ccc(O)c(O)c1	-	-	-	0	-
SMILES	HBB splicing	Hsp90 Hop PPI	Ub-GFP proteasome	Epigenetic mod	IkB signaling
COc1cccc(Nc2ncc3ncc(=O)n(Cc4cccs4)c3n2)c1	0	0	0	0[9.22 µM]	?
CC(C)[C@H](N=Cc1ccccc1O)C(=O)O	0[9.22 µM]	0[11 µM]	0[9.17 µM]	0[9.22 µM]	0[11.4 µM]
O=c1cc(O)cc(/C=C\c2ccc(O)c(O)c2)o1	0	13µM	0	0	0
Cc1ccc(NC(=O)CSCC(N)=O)cc1C	0	?	0	16µM	0
CCc1c(C)sc(NC(=O)c2cccs2)c1C(=O)OC(C)C	0	25µM	0	0	0
C[C@H]1[C@H](C)CC[C@@]2(C(=O)O)CC[C@]3(C)C(=CC[C@@H]4[C@@]5(C)CC[C@H](O)C(C)(C)[C@@H]5CC[C@@]43C)[C@@H]12	-	0	0	0[9.22 µM]	0[11.4 µM]
COc1cccc(Nc2ncc3nc(-c4cccs4)c(=O)n(Cc4cccs4)c3n2)c1	13µM	0	0	0[9.22 µM]	0[11.4 µM]
CCNC(=O)[C@@H]1O[C@@H](n2cnc3c(NCc4ccccc4)ncnc32)[C@@H](O)[C@H]1O	0	0	0	0	?
O=C(O)C1C(C(=O)O)C(C(=O)O)C1C(=O)O (configuration not stated)	0[9.22 µM]	0[11 µM]	0[9.17 µM]	0[9.22 µM]	0[11.4 µM]
CCN(CC)C(=S)SSC(=S)N(CC)CC	0	?	0	1µM!	?
COc1cccc(Nc2ncc3nc(-c4ccccc4)c(=O)n(C[C@H]4CCCO4)c3n2)c1	0	13µM	0	0[9.22 µM]	0[11.4 µM]
CCNc1ncc2nc(-c3cccs3)c(=O)n(-c3ccccc3)c2n1	13µM	0	?	0[9.22 µM]	0[11.4 µM]
Cc1cc2n(n1)C(c1sccc1C)Nc1ccccc1-2 (configuration not stated)	0	?	0	0	0
